Pf growth 96h: P. falciparum growth inhibition at 96 hours | P. falciparum luciferase reporter growth, 96 h | Potency, µM (titrated, usually from 28.7 µM), for the others: top-dose activity change, negative = inhibition, actives largely listed as inhibitors | 320,000 compounds, 6.9% hits | AID 504834
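Infected RBCs, 2% Hct / 0.05% parasitemia final; luciferase-reporter P. falciparum; cpd 96 h, 37 C, 5% CO2; luciferase detection reagent; luminescence.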
AMA1-RON2 inh: inhibitors of Plasmodium falciparum AMA1-RON2 interaction; AlphaScreen AMA1-biotinylated RON2 peptide binding; Potency, µM (titrated, usually from 58.2 µM), inactives show at the highest dose activity change, negative = inhibition, hits mostly inhibitors; 360,000 compounds, 0.2% hits;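 note: 0% = vehicle wells and -100% = peptide control; nearly all actives have a fitted effect of over 45% in size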
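AMA1 (3D7) with his tag at 25 nM final met compounds first, then biotinylated RON2 peptide at 25 nM; detection used donor plus acceptor beads, 10 µg/mL apiece, read by AlphaScreen after 30 min at room temperature.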
Vaccinia Venus: inhibitors of vaccinia virus (Venus reporter); AID 720580; 330,000 compounds, 0.46% hits; Vaccinia virus Venus reporter expression, fluorescence; Potency, µM (series often up to 36.5 µM), inactives show top-dose activity change, negative = inhibition, actives largely listed as inhibitors; calls by dose curve; tested in A549 cells; note: nearly all actives have a fitted effect of over 30% in size
Pf growth 48h: P. falciparum growth inhibition at 48 hours (one generation); Potency, µM (doses to about 28.7 µM), without a hit: at the top dose activity change, negative = inhibition, most hits filed as inhibitors; P. falciparum luciferase growth in erythrocytes, 48 h; AID 504832; 310,000 compounds, 5.9% hits
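Luciferase-expressing parasites in RBCs, 2% Hct / 0.1% parasitemia final; RPMI 1640 + 0.5% Albumax; 37 C, 5% CO2, one generation; luminescence read-out, lower signal = inhibition.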
VACV mCherry inh: vaccinia inhibition (mCherry reporter); Potency, µM (top dose mostly 36.5 µM), for inactives: at the top dose activity change, negative = inhibition, usual class: inhibitors; Vaccinia virus mCherry reporter infection, fluorescence; 310,000 compounds, 0.63% hits; calls by dose curve; tested in A549 cells; note: nearly all actives have a fitted effect of over 35% in size
Starred values were filed as active, the others as inactive; i = inactive; ? = inconclusive; . = no result given; [ ] = dose if it differs, or a comment. Compounds with a hit are over-represented: about 8.7% of the library has one in this group of screens. Unless noted, calls come from the whole dose curve; as a rule, active = well fitted curve in the direction sought with a large enough effect; inconclusive = small, poorly fitted or top-dose-only effect, or another doubt; inactive = no such curve, though single readings can be large; an effect the other way counts as inactive or inconclusive. Unless noted, % is set by controls: 0 for no effect and ±100 for the full control effect; potency is the fitted concentration of half-maximal effect.

SMILES	Pf growth 96h	AMA1-RON2 inh	Vaccinia Venus	Pf growth 48h	VACV mCherry inh
CCCCCC(=O)N(c1ccc(OCC)cc1)S(=O)(=O)c1ccc2c(c1)n(C)c(=O)n2C	.	.	-2%	.	-12%
CCOc1cc2nc(-c3ccc(OC)c(OC)c3)nc(N3CCOCC3)c2cc1OC	45%	-15%	?	?	11µM*
Cc1ccc(NC(=O)N2CCC(CN3CCCC3)CC2)c(C)c1	.	.	-20%	.	-11%
OC(CNCC(c1ccco1)N1CCCCC1)c1ccccc1 (centres undefined)	?	-12%	.	1.3µM*	.
CC(=O)c1c(-c2ccccc2)[nH]c2ccccc12	?	-20%	-27%	3%	?
COc1ccc(S(=O)(=O)N2CCC(n3c(C)nc4cccnc43)CC2)cc1Cl	.	.	0%	.	-5%
CN(Cc1c(F)cccc1Cl)C(=O)CCc1c[nH]c2ccccc12	?	-1%	-13%	-14%	?
CCOC(=O)c1ccc(C(=O)OCC)c(NC(=S)Nc2ccc([N+](=O)[O-])cc2OC)c1	2.9µM*	32%[11.6 µM]	-6%	34%	-14%
CCn1c(=O)c(C(=O)CN2CCN(S(=O)(=O)c3cc(C)ccc3C)CC2)c(N)n(Cc2ccccc2)c1=O	13µM*	8%	-12%	?	-9%
C#CCSc1nc2sc3c(c2c(=O)n1-c1cccc(OC)c1)CCN(C(C)=O)C3	.	.	-12%	.	-11%
Cc1ccccc1NS(=O)(=O)c1ccc2[nH]cc(C(=O)NC3CCCCC3)c(=O)c2c1	12µM*	.	-4%[7.34 µM]	12µM*	-5%[7.34 µM]
Cc1ccc(C2C=C(c3ccc(Cl)cc3)Nc3nc(NC(=O)c4ccco4)nn32)cc1 (centres undefined)	.	.	-5%	.	-17%
CC(=O)Nc1cc2c(cc1NC(=O)Cn1nc(-c3ccccc3)ccc1=O)OCCO2	-13%	-4%	21%	-24%	i
COc1cc(OC)c(-c2nn3c(-c4ccco4)nnc3s2)cc1OC	8%	-6%	?	10µM*	11µM*
COc1ccc(-c2oc3ncn4nc(COc5cccc(C)c5C)nc4c3c2-c2ccc(OC)cc2)cc1	.	.	6%	.	-2%
O=[N+]([O-])c1ccc(S(=O)(=O)N2CCN(c3ccnc4cc(Cl)ccc34)CC2)cc1	2.6µM*	-12%	-6%	5.2µM*	?
NS(=O)(=O)c1ccc(CCNC(=O)CCCCCNc2nc(=S)[nH]c3ccccc23)cc1	2.9µM*	.	.	-7%	.
CCOC(=O)Nc1ccc2c(c1)N(C(=O)N1CCN(C)CC1)c1ccccc1CC2	0%	-2%	-15%	12µM*	i
CC(=O)c1ccc(OCC(=O)N2CCN(S(=O)(=O)c3ccc(C)cc3C)CC2)cc1	9.3µM*	-2%	-28%	?	-38%
CCOc1ccc(-n2c(SCC(=O)N3CCOCC3)nc3c([nH]c4ccccc43)c2=O)cc1	.	.	-2%	.	-5%
CCS(=O)(=O)c1nc(S(=O)(=O)c2ccc(C)cc2)c(NCCCOC)s1	.	.	-6%	.	-13%
Cc1ccc(CNC(=O)c2ccc3c(c2)c(C)c(C)n3Cc2ccc(Cl)cc2)o1	.	.	-25%	.	-27%
COc1ccc(OCC(=O)Nc2ccc3c(c2)nc(CCn2ccccc2=O)n3C)cc1	5.2µM*	27%	.	?	.
Cc1cc(C)c(S(=O)(=O)N2CCN(c3ccc([N+](=O)[O-])c(-n4nc(C)cc4C)c3)CC2)c(C)c1	1.3µM*	-19%	.	4.1µM*	.
CC[n+]1c(C)cc(C)n1-c1ccccc1	8.3µM*	0%	-15%	?	-9%
SMILES	Pf growth 96h	AMA1-RON2 inh	Vaccinia Venus	Pf growth 48h	VACV mCherry inh
CCCc1ccc(-c2cc(C(=O)N3CCN(c4ccccn4)CC3)c3ccccc3n2)cc1	5.2µM*	-4%	.	6%	.
COc1ccc(CC(=O)NC(c2ccccc2)c2ccc(C)cc2)c(OC)c1 (centres undefined)	?	-8%	-13%	10µM*	-17%
Cc1cccc([C@@H]2[C@@H]3C(=O)N(Cc4ccccc4)C(=O)[C@@H]3[C@]3(Cc4ccccc4)C(=O)N(c4ccc(C(F)(F)F)cc4)C(=O)N23)c1	8.3µM*	-10%	-23%	8.3µM*	i
COc1ccccc1/C=C/C=N/NC(=O)c1ccc2nc[nH]c2c1	9.3µM*	.	.	?	.
O=C(C[N+]1(CC#Cc2ccccc2)CCCCC1)c1ccccc1	?	-4%	.	9.3µM*	.
CCOc1ccccc1C1N=C(N)Nc2nc3ccccc3n21 (centres undefined)	.	.	-2%	.	6%
COc1cc2c(cc1OC)CN(C(=O)[C@@H]1C[C@H](NCc3cn(C)c4ccccc34)CN1C1Cc3ccccc3C1)CC2	.	.	1%	.	-1%
CCN(CC)C(=O)C1CC(=O)N(c2ccc(OC)cc2)C1c1ccc(OC)cc1 (centres undefined)	.	1%	.	?	.
O=C(Cc1cccs1)Nc1ccc(F)c(S(=O)(=O)N2CCOCC2)c1	6.6µM*	-8%	.	?	.
COc1cccc(-n2c(SCC(=O)Nc3ccc4c(c3)OCO4)nc3c([nH]c4ccccc43)c2=O)c1	.	.	-7%	.	-11%
COCCNCCOc1ccc(C)cc1[N+](=O)[O-]	?	1%	-9%	42%	-5%
COc1cccc(C(=O)Nc2ccccc2C(=O)OCc2cc(=O)n3nc(C4CC4)sc3n2)c1	.	.	-3%	.	-11%
O=C(NCC1Cc2cccc(-c3cccnc3)c2O1)c1ccc2cc[nH]c2c1 (centres undefined)	.	.	-15%	.	i
Cc1ccc(NC(=O)CSc2nc(-c3ccccc3Cl)nc3cc(=O)[nH]n23)c(C)c1	.	.	-16%	.	-8%
Cc1cc(C)cc(N2CC(c3nnc(NC(=O)c4ccco4)s3)CC2=O)c1 (centres undefined)	.	.	-13%	.	-7%
Cc1ccc(C)c(N2CCN(C(=O)c3ccc(NC4=NC5CS(=O)(=O)CC5S4)cc3)CC2)c1 (centres undefined)	10µM*	29%	-3%	-1%	-3%
O=C(CSc1nc2ccccc2c(=O)n1-c1ccccc1)N/N=C/C=C/c1ccccc1[N+](=O)[O-]	?	58%	.	9.3µM*	.
Cc1c(C(=O)N(C)C2CCOC2)sc2ncnc(NCc3ccc4c(c3)OCO4)c12 (centres undefined)	.	.	5%	.	-12%
Cc1ccc(N(C(=O)CCl)C(C(=O)NC2CCCCC2)c2cccnc2)cc1C (centres undefined)	?	-6%	7.1µM*	?	?
COc1cc(Cl)c(C)cc1NC(=O)c1c(C)oc2nc(C)nc(N3CCCC3)c12	.	.	-11%	.	-24%
O=C(Nc1ccccc1N1CCCCC1)c1ccc([N+](=O)[O-])o1	8.3µM*	?	?	10µM*	13µM*
COc1cc2[nH]c(C(=O)N3CCN(C)CC3)cc2c(OC)c1OC	20%	-3%	.	.	.
O=C(Nc1cc(C(F)(F)F)ccc1N1CCOCC1)c1ccc(Cl)nc1	.	-10%	-24%	9.3µM*	.
COc1cccc(CN2Cc3cccc4c3[C@H](C=CC4)CC2=O)c1	.	.	-22%	.	-3%
OCCCc1nc2ccccc2n1CCc1ccccc1	?	3%	.	?	.
Cc1c(Br)cnc2ccccc12	.	.	-7%	.	-8%
CCc1ccccc1N(C)C(=O)c1cc2c(=O)oc3ccccc3c2s1	.	.	2.5µM*	.	-9%
